Hits are enriched below; roughly 5.3% of the tested compounds scored in any of these assays.
IMPase cell inh: qHTS Assay for Identifying the Cell-Membrane Permeable IMPase Inhibitors; Inositol monophosphatase 1 (Rattus norvegicus), P97697; AID 901, 2007; 120,000 tested, under 10 active; CHO-M1 cells, IP1 accumulation, HTRF TR-FRET ratio; inhibition (IP1 accumulation), % at 46.1 µM; active = well fitted curve in the direction sought with a large enough effect in the signal ratio, not every such curve was filed as active; inconclusive = small, poorly fitted or top-dose-only effect, or a change in a side signal; inactive = no such curve, though single readings can be large or run the other way; the % refers to the signal ratio;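 also: cells stimulated with carbachol in lithium chloride buffer; plate controls were DMSO basal wells for no effect and reference inhibitor wells for full effect; higher means more IMPase inhibition seen as more IP1 and lower FRET ratio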
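CHO-M1, 2000 cells/well, cultured 16–30 h; cpd up to 46 uM; carbachol (50 uM solution, stimulation buffer w/ 50 mM LiCl, pH 7.4), 30 min 37C; IP-One TR-FRET, 10 min RT; Ex 320/Em 665, 620; Hill-fit AC50.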
HPGD block: qHTS Assay for Inhibitors of HPGD (15-Hydroxyprostaglandin Dehydrogenase); Potency, µM, inactives show at the top dose activity change, negative = inhibition, actives largely listed as inhibitors; 15-hydroxyprostaglandin dehydrogenase [NAD(+)] (Homo sapiens), P15428; purified HPGD, NADH fluorescence kinetic, PGE2 substrate; actives 4.3% (n = 150,000); active = well fitted inhibition curve with a large enough effect, not every such curve was filed as active; inconclusive = small, poorly fitted or top-dose-only effect, or another doubt; inactive = no such curve, though single readings can be large or run the other way; also: potency is read from the fitted curve at half-maximal effect
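NADH formation kinetics: reaction with 30 uM PGE2 and 1 mM NAD+ (final), 20 nM enzyme, Tris-HCl pH 8 with Tween 20, after 15 min compound preincubation at room temperature. Fluorescence change, last versus first of five reads.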
15-hLO-2 inh: qHTS Assay for Inhibitors of 15-hLO-2 (15-human lipoxygenase 2); Potency, µM (titrated, usually from 57.1 µM), for the others: top-dose activity change, negative = inhibition, actives largely listed as inhibitors; Polyunsaturated fatty acid lipoxygenase ALOX15B (Homo sapiens), O15296; purified 15hLO-2, xylenol orange hydroperoxide absorbance; actives 0.56% (n = 110,000); also: potency is read from the fitted curve at half-maximal effect; nearly all actives have a fitted effect of over 60% in size
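Screening format was qHTS against 50 nM purified 15hLO-2 in Hepes pH 7.5 with detergent. Activity follows hydroperoxide formation from 45 uM arachidonic acid, measured as 573:405 nm absorbance ratio of the ferric-xylenol orange complex.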
IMPase Li cell: qHTS Assay for Identifying the Cell-Membrane Permeable IMPase Inhibitors: Potentiation with Lithium; CHO-M1 cells, IP1 TR-FRET (IP-One), carbachol + lithium; Potency, µM (top dose mostly 59.4 µM), for the others: at the highest dose activity, negative = IMPase inhibition, most hits filed as inhibitors; actives 0.35% (n = 210,000); AID 1457, 2008;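 also: IP1 builds up when IMPase is blocked and the TR-FRET signal falls; potency is read from the fitted curve at half-maximal effect; plate controls were basal vehicle for no effect and high inhibitor control for full effect; nearly all actives have a fitted effect of over 50% in size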
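Concentration–response in CHO-M1 cells, lithium-potentiated; 30 min at 37C. IP1 detected by competitive TR-FRET after 10 min lysis at RT. Hill-fitted AC50.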
ALOX12 inhib: qHTS Assay for Inhibitors of 12-hLO (12-human lipoxygenase); Polyunsaturated fatty acid lipoxygenase ALOX12 (Homo sapiens), P18054; purified 12-hLO, xylenol orange hydroperoxide absorbance; Potency, µM (doses to about 57.1 µM), for inactives: top-dose activity change, negative = inhibition, usual class: inhibitors; actives 0.12% (n = 150,000); AID 1452, 2008; also: potency is read from the fitted curve at half-maximal effect; nearly all actives have a fitted effect of over 55% in size
Target sequence (P18054 whole entry, looked up): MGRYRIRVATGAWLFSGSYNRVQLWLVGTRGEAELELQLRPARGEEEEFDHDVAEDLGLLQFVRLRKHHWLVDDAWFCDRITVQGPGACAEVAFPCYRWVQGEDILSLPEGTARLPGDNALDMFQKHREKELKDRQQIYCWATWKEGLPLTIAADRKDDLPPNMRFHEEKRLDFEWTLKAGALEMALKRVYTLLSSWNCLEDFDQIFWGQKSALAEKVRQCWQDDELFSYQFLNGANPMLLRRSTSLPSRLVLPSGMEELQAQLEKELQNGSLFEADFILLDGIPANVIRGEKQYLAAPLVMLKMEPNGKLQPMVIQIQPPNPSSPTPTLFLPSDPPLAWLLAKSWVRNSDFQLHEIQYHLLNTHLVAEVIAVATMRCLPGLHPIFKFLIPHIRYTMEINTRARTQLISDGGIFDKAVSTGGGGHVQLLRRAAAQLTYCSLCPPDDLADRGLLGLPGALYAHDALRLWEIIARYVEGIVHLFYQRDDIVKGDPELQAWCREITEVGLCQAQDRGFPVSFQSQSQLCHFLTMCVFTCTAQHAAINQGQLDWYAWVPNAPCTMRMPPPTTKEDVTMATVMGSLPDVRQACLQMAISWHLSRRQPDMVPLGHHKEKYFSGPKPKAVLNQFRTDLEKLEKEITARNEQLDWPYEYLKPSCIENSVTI
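Hydroperoxide output read as Fe(III)-xylenol orange absorbance, 573-to-405 nm ratio, after 30 min reaction with 40 uM arachidonic acid. Enzyme: 150 nM purified human 12hLO, 15 min compound preincubation; 25 mM Hepes pH 7.0, room temperature.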
PNC assembly inh: High Content Assay for Compounds that inhibit the Assembly of the Perinucleolar Compartment. activity change (PNC), negative = inhibition, % at 10 µM. actives 3.1% (n = 140,000). PC3M PTB-GFP, PNC prevalence imaging, 16 h; stronger effect = lower value;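 active = readout at or below -70, meaning at least 70% loss of cells showing the perinucleolar compartment, a nuclear body marking cancer cells; inconclusive = readout between -30 and a set limit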;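 also: plate controls were DMSO wells for no effect and camptothecin positive control wells for full effect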
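PC3M cells stably expressing PTB-GFP, 750–1000 cells/well, treated 16 h at 37 °C with compound (23 nl of library stock), in duplicate. After paraformaldehyde fixation and Hoechst stain, imaged at 20x; PNC prevalence scored by image analysis.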
* marks the source's active call; other numbers are inactive results; ? = inconclusive; . = no result shown; [ ] = another dose, or the depositor's remark. Unless noted, calls follow the shape of the dose curve; as a rule, active = well fitted curve in the direction sought with a large enough effect; inconclusive = small, poorly fitted or top-dose-only effect, or another doubt; inactive = no such curve, though single readings can be large; an effect the other way counts as inactive or inconclusive. Unless noted, % is scaled to controls: 0 for no effect and ±100 for the full control effect.

SMILES | IMPase cell inh | HPGD block | 15-hLO-2 inh | IMPase Li cell | ALOX12 inhib | PNC assembly inh
CC(C)c1ccccc1NC(=O)CNC(C)c1ccc(F)cc1 (configuration not stated) | . | . | . | 0% | . | .
CCc1cc2ccc(C)cc2nc1SCC(=O)c1ccc(NC(C)=O)cc1 | -2 | 8.9µM* | . | 28%[38.3 µM] | -6% | 98
COc1cc(NS(=O)(=O)c2ccc(NC(=O)c3ccc(Cl)cc3Cl)cc2)nc(OC)n1 | -11 | . | . | . | . | .
COc1cc(SC)ccc1C(=O)NCCCOC(C)C | ? | -13% | 4% | 23%[38.3 µM] | -1% | -2
O=C(CSc1nnc(-c2ccco2)n1Cc1ccccc1)c1ccc(F)cc1 | -2 | 25µM* | -15% | 10%[38.3 µM] | -21% | 9
CC(C)OC(=O)c1ccc(COC(=O)c2cccc(-c3nnc(-c4ccccc4)o3)c2)cc1 | -8 | -29% | . | -2% | -6% | ?
COc1ccc(-c2noc(CSc3nc(N)c(-c4ccccc4)c(=O)[nH]3)n2)cc1OC | 14 | 16µM* | 2% | 3% | 0% | ?
CCCCC/C=C\C\C=C/C=C/C=C/[C@@H](SC[C@H](NC(=O)CC[C@H](N)C(=O)O)C(=O)NCC(=O)O)[C@@H](O)CCCC(=O)O | . | . | . | -9% | . | .
COc1cccc(-c2csc(N3CCN(Cc4ccccc4)CC3)n2)c1 | 4 | 25µM* | -1% | -8%[38.3 µM] | -6% | -14
O=C(CN1C(=O)NC2(CCCCC2)C1=O)NC1CCCc2ccccc21 (configuration not stated) | -12 | -7% | . | 2% | -2% | 15
Clc1cc(Cl)c2nc(N3CCCCC3)sc2c1 | 5 | 22µM* | 23% | -2%[38.3 µM] | 3% | 3
C/C(=N\NC(=O)c1ccc(NS(=O)(=O)c2cccs2)cc1)c1ccc(Cl)cc1 | . | -9% | . | 4% | 2% | -89*
CN(C(=O)COc1cc(=O)n(C)c2ccccc12)c1ccc(Cl)cc1 | 2 | -9% | 8% | 7%[38.3 µM] | -5% | 12
CN(C)C(=O)CN1CCN(Cc2cn(C)nc2-c2ccc3c(c2)OCCO3)CC1 | . | . | . | -1% | . | .
CN1CSC2=C(C#N)C(c3cccc(OCc4ccccc4)c3)CC(=O)N2C1 (configuration not stated) | -2 | 14µM* | ? | 5%[38.3 µM] | -6% | 27
CC(=O)c1sc2nc(-c3cccs3)cc(C(F)(F)F)c2c1N | ? | -29% | -19% | -21%[38.3 µM] | 0% | 35
CCCCCSc1nc2c(c(=O)[nH]c(=O)n2C)n1C(C)C | -3 | -24% | . | 8% | 5% | -119*
Cc1cccc(CN2CCN(CC(=O)NCCCN3CCN(c4ccc(F)cc4)CC3)C2=O)c1 | -3 | -2% | 20% | 21%[38.3 µM] | 3% | ?
CCCCc1ccc(-c2csc(/C(C#N)=C\c3ccco3)n2)cc1 | . | -27% | . | 12% | -5% | -111*
Nc1c(N2CCCCC2)c2ccccc2oc1=O | . | . | . | 8% | . | .
O=C(O)c1ccc(C(=O)c2ccc3c(c2)C(=O)N(Cc2ccco2)C3=O)cc1 | -1 | 8.9µM* | -1% | 16%[38.3 µM] | 0% | ?
O=C(NCCSc1c(-c2ccccc2)[nH]c2ccccc12)c1cc2ccccc2oc1=O | . | -15% | . | 8% | 0% | -86*
O=C(c1ccccc1SCc1ccccc1)N1CCCCCC1 | . | . | . | 20% | . | .
C=CC#CC[N+]1(CC#Cc2ccccc2)CCOCC1 | . | 25µM* | . | 17% | 19% | -14
Cc1csc(SCC(=O)NCCc2ccc(Cl)cc2Cl)n1 | -2 | 28µM* | . | -10% | -5% | 0
SMILES | IMPase cell inh | HPGD block | 15-hLO-2 inh | IMPase Li cell | ALOX12 inhib | PNC assembly inh
CCSc1nnc(-c2ccccc2SC)o1 | . | . | . | 11µM* | . | .
COc1ccc2cc(C(=O)N3CCOCC3)sc(=O)c2c1OC | -8 | 22µM* | -7% | 1%[38.3 µM] | 2% | 19
CCCCOc1cccc(C(=O)NNC(=S)NC2CCCCC2)c1 | -4 | -11% | . | -3% | ? | ?
COc1ccc(C(=O)NCc2ccccc2OC)c(OC)c1 | 4 | 28µM* | -9% | -3%[38.3 µM] | -14% | 6
Cc1ccc(S(=O)(=O)/N=S(\C)CC2CC2(Cl)Cl)cc1 (configuration not stated) | -8 | -12% | 4% | 14%[38.3 µM] | -3% | -18
CCC1=C2CC[C@H]3C(=O)N(c4ccccc4)C(=O)[C@H]3[C@H]2[C@@]2(C)C(=O)N(Cc3ccccc3)C(=O)N2C1=O | . | -12% | 3% | -6% | -5% | .
COc1ccc(-n2c(C)cc(C=O)c2C)cc1Cl | 10 | 18µM* | -5% | 8%[38.3 µM] | -3% | -24
CCc1cc(-c2n[nH]c(=S)n2C(C)c2ccccc2)cs1 (configuration not stated) | 0 | 16µM* | -17% | 30%[38.3 µM] | 16µM* | 38
CCCCOC(=O)Nc1cccc(C(C)=O)c1 | 7 | 28µM* | -5% | -1%[38.3 µM] | -5% | ?
Cc1sc(NC(=O)c2cc(-c3ccccc3)nc3ccccc23)c(C(N)=O)c1C | -8 | -9% | . | 10% | 4% | ?
Nc1nonc1-c1nc2ccccc2n1Cc1cccc(Cl)c1 | -3 | . | . | . | . | .
COCCn1c(=O)c(CCc2ccccc2)nc2cnc(Nc3ccccc3)nc21 | . | . | -10% | 10% | . | .
COc1cc2c(cc1OC)C(C)N(C(=O)c1cc3c(s1)-c1ccccc1OC3)CC2 (configuration not stated) | . | ? | . | 4% | -3% | ?
C/C(=C\C[Si](C)(C)C)CC[C@H](O)C1=CCCCC1=O | . | -9% | . | -5% | . | .
CCOC(=O)c1cc(OC(=O)c2cccc(F)c2)n(-c2ccccc2)n1 | -2 | . | . | . | . | .
CCN(CC)S(=O)(=O)c1ccc(NS(=O)(=O)c2cccs2)cc1 | . | . | . | -3% | . | .
c1cncc(CNc2cc(-c3ccoc3)ncn2)c1 | . | . | 3% | -8% | . | .
CC(Oc1ccc(-c2nccc(-c3ccccn3)n2)cc1)C(=O)NN (configuration not stated) | 7 | -5% | 5% | 16%[38.3 µM] | 0% | 6
CC1CCCCN1C(=O)c1cnn2c(C(F)(F)F)cc(-c3ccco3)nc12 (configuration not stated) | -17 | 7.1µM* | -9% | 32%[38.3 µM] | -10% | 1
CCOC(=O)c1ccccc1NC(=O)CSc1nnnn1C | -2 | -9% | . | -1% | -2% | 29
